Data: PubChem BioAssay AID2783 (National Center for Advancing Translational Sciences (NCATS), 2010)
Inconclusive results are not listed. Calls come from the whole dose curve; as a rule, active = well fitted inhibition curve with a large enough effect in the polarisation, with a control signal flat (not every such curve was filed as active); inconclusive = small, poorly fitted or top-dose-only effect, or effect the other way, or a change in a side signal; inactive = no such curve, though single readings can be large or run the other way; the % refers to the polarisation.

target: Menin (Homo sapiens) (UniProt O00255); assay: Confirmation of Inhibitors Targeting the Menin-MLL Interaction in MLL Related Leukemias: Competition With Fluorescein Labeled MLL-derived Peptide; settings: Fluorescence polarization, fluorescein-MLL peptide displacement from menin; series mostly up to 100 µM; activity change, negative = inhibition: at the top concentration
Sequence (O00255 whole entry, looked up): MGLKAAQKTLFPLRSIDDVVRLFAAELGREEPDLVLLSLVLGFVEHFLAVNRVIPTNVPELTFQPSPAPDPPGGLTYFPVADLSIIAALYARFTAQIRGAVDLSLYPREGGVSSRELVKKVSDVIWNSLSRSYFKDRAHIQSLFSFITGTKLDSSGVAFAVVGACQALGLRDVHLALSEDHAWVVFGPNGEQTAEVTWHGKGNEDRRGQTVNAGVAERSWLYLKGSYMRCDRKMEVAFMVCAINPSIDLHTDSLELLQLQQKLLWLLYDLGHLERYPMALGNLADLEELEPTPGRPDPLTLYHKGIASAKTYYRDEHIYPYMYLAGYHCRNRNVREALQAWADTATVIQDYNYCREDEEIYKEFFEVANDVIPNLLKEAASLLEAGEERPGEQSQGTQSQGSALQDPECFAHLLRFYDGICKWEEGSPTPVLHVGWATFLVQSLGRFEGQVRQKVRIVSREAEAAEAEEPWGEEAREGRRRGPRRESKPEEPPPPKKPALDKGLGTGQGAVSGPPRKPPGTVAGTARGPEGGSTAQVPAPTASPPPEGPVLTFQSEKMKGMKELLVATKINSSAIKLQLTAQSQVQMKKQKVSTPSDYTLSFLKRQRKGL
% is set by controls: 0 for no effect and ±100 for the full control effect.

Activity change, negative = inhibition, inactive:
COc1cc(OC)c2ccc(=O)oc2c1C(CCN1CCOCC1)c1ccc(N(C)C)cc1 (centres undefined) 3.48%
Cc1ccc(NS(=O)(=O)c2csc(C(N)=O)c2)cc1C 1.62% [at 288 µM]
O=C(Nc1cc(Br)ccc1O)c1cc(-c2ccccc2)on1 -3.69%
Cc1nn(-c2ccccc2)c2nc(N)c(C(N)=O)cc12 -7.72%
O=C(CCC1CCCCC1)NCCN1C2=NC[C@H](Cc3ccc(O)cc3)N2C[C@H]1Cc1ccc(O)cc1 -7.15% [at 288 µM]
c1ccc(-c2ccc(-c3csnn3)cc2)cc1 2.75%
O=C(CCN1CCN(c2ccc([N+](=O)[O-])cc2)CC1)c1ccc(Cl)cc1 -6.26% [at 288 µM]
COc1ccc(C2=C(CN(C)C)C(c3ccccc3)c3ccccc3O2)cc1 (centres undefined) -10.7%
COc1ccccc1CC(=O)Nc1ccc(-c2noc(COc3ccc(Br)cc3)n2)cc1 11.3%
O=C(/C=C/c1ccccc1)NC(NC(=S)Nc1cc(Cl)ccc1Cl)C(Cl)(Cl)Cl (centres undefined) -1.38% [at 288 µM]
N=c1oc2ccccc2cc1-c1nc(-c2ccc(Cl)cc2)cs1 5.5%
O=C1C(Cl)=C(NC(=O)c2ccccc2)C(=O)C(Cl)=C1NC(=O)c1ccccc1 5.77% [at 288 µM]
CN(C)C(CNc1ncnc2sc3c(c12)CCCCC3)c1ccco1 (centres undefined) -25.6%
O=C(c1cc(F)c(F)cc1Cl)N1CCN(c2ncccn2)CC1 -2.83%
COc1cc(O)c(C(=O)c2ccccc2)cc1O 4.39% [at 288 µM]
CN(C)CCc1c[nH]c2ccc(CC3COC(=O)N3)cc12 (centres undefined) 0% [at 288 µM]
O=C(Nc1ccc2c(c1)OCO2)c1ccccc1 -1.62%
CCN1C(=O)c2ccccc2S(=O)(=O)c2ccc(C(=O)NCCCN(CC(C)C)CC(C)C)cc21 -17.2%
O=C(CCn1nc(-c2ccccc2)ccc1=O)N1CCN(c2ccccn2)CC1 2.46%
O=C(CS)Nc1ccc2ccccc2c1 -23%
CC(=O)c1ccc2c(c1)N(CCCN1CCC(CCO)CC1)c1ccccc1S2 -8.17% [at 50.1 µM]
CC(NC(=O)c1cnc2ccccc2n1)c1ccccc1 (centres undefined) -12.7% [at 288 µM]
O=C(O)c1ccccc1NS(=O)(=O)c1cccc(-n2sc3ccccc3c2=O)c1 5.28% [at 288 µM]
O=C(O)/C(=C\c1ccc(F)cc1)c1ccc(-c2ccccc2)cc1 5.91%
C=CCN(CC=C)S(=O)(=O)c1ccc(NC(=S)NC(=O)/C=C/c2cccc3ccccc23)cc1 -6.4%
CCCN1CCN(CC(O)COC(c2ccc(OC)cc2)c2ccc(OC)cc2)CC1 (centres undefined) 1.78%
COc1ccc(CC(=O)Nc2ccc(-c3nnc(-c4ccccc4)o3)cc2)cc1 0.728%
O=C1C(Cl)=C(NCCN2CCOCC2)C(=O)c2ncccc21 3.66% [at 288 µM]
O=C(O)CCC(=O)Nc1ccc(SSc2ccc(NC(=O)CCC(=O)O)cc2)cc1 1.46% [at 288 µM]
Clc1ccc(-c2nnc(-c3ccccc3)nc2-c2c[nH]c3ccccc23)cc1 -4.02%
CC(c1ccncn1)N(C)Cc1nc(-c2ccc(C(F)(F)F)cc2)no1 (centres undefined) -10.2%
COc1ccccc1NS(=O)(=O)c1cc(NC(=O)Nc2cccc(C)c2)ccc1N1CCCCC1 -1.07%
CCOC(=O)Cn1cnc2scc(-c3ccc(C)c(C)c3)c2c1=O -13.8%
Cc1ccc(C#CC(C)(O)C(C)(C)C)cn1 (centres undefined) -0.647%
